USP2a inhib: qHTS Assay for Inhibitors of Ubiquitin-specific Protease USP2a. Ubiquitin carboxyl-terminal hydrolase 2 (Homo sapiens), O75604. USP2a enzymatic assay, qHTS inhibition. Potency, µM (series often up to 38.3 µM), without a hit: at the top dose activity change, negative = inhibition, most hits filed as inhibitors. 60,000 tested, 0.1% active. AID 927, 2007; further: nearly all actives have a fitted effect of over 60% in size
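Coupled readout: USP2-cleaved Ub-PLA2 (20nM final) turns over NBD C6-HPC (20uM final), Ex 460nm/Em 535nm after 2.5 h, time-zero read flagging artifacts. Enzyme (20nM final, pH 8.0 Tris) given 30 min RT with compound first; NEM defines full inhibition.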
15-hLO inh: qHTS Assay for Inhibitors of 15-hLO (15-human lipoxygenase); purified 15hLO-1, xylenol orange hydroperoxide absorbance; 74,000 tested, 1.4% active; Polyunsaturated fatty acid lipoxygenase ALOX15 (Homo sapiens), P16050; AID 887, 2007; Potency, µM (series often up to 57.1 µM), for the others: at the highest dose activity change, negative = inhibition, most hits filed as inhibitors; further: on the % scale 0 is the no-effect control and ±100 the full control effect; nearly all actives have a fitted effect of over 55% in size
Target sequence (P16050 whole entry, looked up): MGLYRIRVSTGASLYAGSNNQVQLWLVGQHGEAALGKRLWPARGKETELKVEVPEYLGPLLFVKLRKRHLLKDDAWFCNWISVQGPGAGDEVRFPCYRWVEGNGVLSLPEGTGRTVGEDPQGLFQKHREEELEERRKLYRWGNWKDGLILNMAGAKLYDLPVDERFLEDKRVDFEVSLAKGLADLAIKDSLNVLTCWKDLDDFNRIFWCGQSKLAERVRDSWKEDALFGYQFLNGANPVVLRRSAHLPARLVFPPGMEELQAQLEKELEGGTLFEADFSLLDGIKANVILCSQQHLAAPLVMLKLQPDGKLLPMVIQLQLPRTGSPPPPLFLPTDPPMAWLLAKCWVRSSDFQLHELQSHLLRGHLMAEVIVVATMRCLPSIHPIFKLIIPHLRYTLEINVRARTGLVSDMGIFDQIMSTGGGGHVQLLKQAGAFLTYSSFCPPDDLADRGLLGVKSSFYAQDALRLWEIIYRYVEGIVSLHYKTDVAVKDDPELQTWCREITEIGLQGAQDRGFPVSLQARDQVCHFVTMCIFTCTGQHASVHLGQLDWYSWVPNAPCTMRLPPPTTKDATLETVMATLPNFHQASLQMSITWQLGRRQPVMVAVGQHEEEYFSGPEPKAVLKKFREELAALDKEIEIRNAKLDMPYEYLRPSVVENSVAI
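40 nM 15hLO-1 + cpd, 15 min RT; start w/ 50 uM AA (final), 6 min RT; stop/detect w/ 200 uM XO + 300 uM Fe(II) in 50 mM H2SO4, 30 min; A573/A405. Buffer 25 mM Hepes pH 7.5, 0.01% Triton X-100. No-enzyme wells as negative control.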
Tau filament bind: qHTS Assay for Tau Filament Binding; recombinant tau filaments, thioflavin S fluorescence, 15 h; filaments grown with octadecylsulfate alongside compound; Potency, µM (top dose mostly 57.1 µM), without a hit: top-dose activity change, negative = inhibition; 71,000 tested, 2% active; AID 596, 2007;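 further: on the % scale 0 is the no-effect control and ±100 the full control effect; actives lower thioflavin S fluorescence by blocking filaments or displacing dye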
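Assay mix: 1 uM His-tagged tau, 30 uM sodium octadecylsulfate, thioflavine S dye in HEPES/NaCl/DTT buffer. Compound is added prior to the inducer. Fluorescence after 15 h at 37 C.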
GBA mod: Glucocerebrosidase | Lysosomal acid glucosylceramidase (Homo sapiens), P04062 | purified enzyme, resorufin glucoside fluorescence (screen aimed at inhibitors), 20 min | Potency, µM | 48,000 tested, 1.1% active | AID 360, 2006; in the data active means potency below about 15 µM; inconclusive means mostly about 16 µM to 33 µM;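 further: the screen sought inhibitors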
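Normal human glucocerebrosidase (0.2 nM final) was assayed with resorufin β-D-glucopyranoside (30 uM final) in 50mM citric acid/KH2PO4, 10mM sodium taurocholate, 0.01% tween-20, pH 5.9. Compounds were titrated; fluorescence (Ex 548, Em 600) read after 20 min at RT.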
Hsp90 Hop PPI: qHTS Assay for Disrupters of an Hsp90 Co-Chaperone Interaction. 71,000 tested, 0.44% active. Potency, µM (series often up to 57 µM), for inactives: at the highest dose activity change, negative = inhibition. AID 595, 2007. AlphaScreen TPR2A-His6 binding biotin-Hsp90 C-terminal peptide; active means well fitted curve in either direction with a large enough effect; inconclusive means small, poorly fitted or top-dose-only effect, or another doubt; further: on the % scale 0 is the no-effect control and ±100 the full control effect
Bst PK mod: Pyruvate Kinase | purified pyruvate kinase, luminescence ATP production; ribose 5-phosphate activator present at AC10 | Potency, µM | 51,000 tested, 1.2% active | AID 361, 2006; in the data active means potency below about 11 µM; inconclusive means mostly about 12 µM to 25 µM;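 the screen sought inhibitors and activators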;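 further: scaled between full activation by ribose 5 phosphate and full inhibition by luteolin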
* = called active by the depositor; i = inactive; u = inconclusive; x = not tested or not shown; ! = a repeat was not active; [ ] = another dose, or the depositor's remark. An excerpt weighted towards active compounds, which were near 4.6% of everything screened. Unless noted, the call rests on the fitted dose curve; in most records, active means well fitted curve in the direction sought with a large enough effect; inconclusive means small, poorly fitted or top-dose-only effect, or another doubt; inactive means no such curve, though single readings can be large; an effect the other way counts as inactive or inconclusive. Potency means the concentration at half of the fitted maximal effect.

SMILES	USP2a inhib	15-hLO inh	Tau filament bind	GBA mod	Hsp90 Hop PPI	Bst PK mod
CCc1cc(N2CCOCC2)cc2c1[nH]c1ccccc12	7%	-28%	25µM*	>77	-15%	x
COc1ccc2c(c1)c(CC(=O)N1CCOCC1)c(C)n2C(=O)c1ccc(Cl)cc1	20%	-16%[25.6 µM]	-6%	x	2%	x
O=C(c1ccccc1)c1cc(-c2ccccc2)on1	x	x	x	x	x	1.9*
COc1ccccc1CNc1ncncc1-c1ccc(N(C)C)cc1	-25%	-16%	-13%	x	u	x
CCc1cccc(C)c1NC(=O)c1cc(C)oc1C	-1%	5%	-3%	>77	0%	>57
CCN1CCN(c2ccc(NC(=O)c3cccnc3)cc2Cl)CC1	4%	12%	9%	6.3*	0%	>57
COC(=O)c1c(=O)n(O)c2ccc(OC)cc2[n+]1[O-]	-8%	-17%	322%	>77	u	>57
CS(=O)(=O)NC1CCN(Cc2ccccc2)CC1	8%	5%	-2%	>77	0%	>57
O=C(CN1C(=O)c2cccc3cccc1c23)Nc1ccc(S(=O)(=O)N2CCOCC2)cc1	45%	-1%	-10%	>77	26%	10*
COCCNc1ncncc1-c1ccccc1OC	-16%	-7%	-1%	x	-8%	x
COc1ccc2[nH]cc(CCNc3ncncc3-c3ccoc3)c2c1	196%	2%	-29%	x	-14%	x
Cc1ccc(S(=O)(=O)c2c(N)n(/N=C/c3ccco3)c3nc4ccccc4nc23)cc1	0%	5%	2%	>77	-2%	>57
Cc1ccc2nc3ccc(N4CCCC4)nn3c(=O)c2c1	-2%	25µM*	-24%	>77	-1%	i
O=C(COc1ccc(Cl)cc1Cl)Nc1ccccn1	5%	1%	11%	>77	3%	0.13*
O=C(O)CCC(C(=O)O)n1c(O)c(C2=c3ccccc3=NC2=O)sc1=S (stereo unspecified)	4%	10µM*	-4%	x	2%	x
Cc1noc(C)c1-c1nc(NC2CC2)c2ccccc2n1	7%	-4%	-6%	x	-1%	x
N#Cc1cc2c(nc1SCc1nc3ccccc3[nH]1)CCC2	32%	16µM*	32µM*	>77	12%	6*
Cc1ccc(-c2cc(C(=O)N3CCCC3)no2)cc1	4%	8%	21%	>77	2%	7.9*
O=C(CSc1nnc2ccccn12)c1ccc2c(c1)OCCO2	-3%	3%	1%	x	-4%	x
O=C(c1cnn2c(C(F)(F)F)cc(-c3ccco3)nc12)N1CCCCCC1	4%	8%	u	x	3%	x
CCOc1cc(C)c(S(=O)(=O)NC2CCCCC2)cc1C	3%	-18%	10µM*	i	0%	>57
CCCC1C(c2ccc(OC)cc2)C(C#N)(C#N)C2(C#N)CC1(N)NC2=O (stereo unspecified)	x	x	x	x	x	>26
CCC(C)(C)n1nnnc1C(c1cc2ccc(OC)cc2[nH]c1=O)N1CCN(C2CCCCC2)CC1 (stereo unspecified)	18%	-11%	-19%	>77	-4%	>57
COc1cccc(CCc2ccccc2OCC[C@@H]2C[C@@H](O)CN2C)c1	x	20µM*	x	x	x	x
O=C(Nc1ccccc1N1CCCC1)c1cccnc1	-6%	-5%	5%	>77	-9%	>57
SMILES	USP2a inhib	15-hLO inh	Tau filament bind	GBA mod	Hsp90 Hop PPI	Bst PK mod
CCOC(=O)CSCc1c(C#N)c2ccccc2n1C	0%	3%	2%	>77	4%	>57
Oc1ccc2ccccc2c1C=NCc1cn2ccsc2n1	-2%	-1%	u	>77	-12%	x
O=C(CC(SCCO)c1ccc2c(c1)OCO2)c1cccs1 (stereo unspecified)	-11%	-9%	-8%	>77	-4%	x
c1cnc(N2CCN(c3ncnc4c3oc3ccccc34)CC2)nc1	10%	3%	3%	5.7*	-5%	>57
O=c1c2ccccc2[nH]c(=S)n1C1CCCCC1	5%	-2%	35%	14*	1%	>57
Cc1ccc(-c2cc(-c3ccccc3Cl)[nH]n2)c(O)c1	u	x	0%	x	3%	x
O=C(Cc1ccccc1)Nc1cccc(N2CCCC2)c1	20%	-5%	25µM*	>77	-18%	>57
N#Cc1c(/N=C/c2cccs2)sc2c1CCCCC2	-6%	-10%	13µM*	>77	u	1.1*
CCN1CCN(Cc2ccc(NC(=O)Nc3ccccc3OC)cc2)CC1	x	3.2µM*	1%	x	u	x
Cn1c(CSCc2ccc(F)cc2)nnc1SCC(=O)Nc1nccs1	-2%	-3%	9%	>77	-7%	>57
COc1ccccc1-n1cc(C(=O)NCC(=O)N2CCN(c3ccccn3)CC2)c2ccccc2c1=O	23%	1%	-14%	>77	-3%	u
CC(C)(C)C1CCC2(CC1)CCN(CCCN1CCOCC1)CC2	x	22%[11.4 µM]	10%[11.4 µM]	x	4%[11 µM]	x
Cc1cc(N2CCCCC2)n2ncc(-c3ccc(Cl)cc3)c2n1	-7%	-2%	-10%	u	25µM*	i
N#Cc1ccc(-c2nnnn2-c2ccc3c(c2)OCO3)cc1	35%	-6%	-7%	15*	-2%	>57
COc1ccc(-c2nc(-c3ccc(Br)cc3)no2)c(OC)c1	5%	-7%	350%	>77	12%	6.3*
COC(=O)c1ccc2c(c1)SC1=C(CCCC1=O)N2	-4%	16µM*	16µM*	>77	-9%	>57
O=C1CN(C(=O)c2ccco2)C(c2ccc(F)cc2)c2cc(Cl)ccc2N1 (stereo unspecified)	23%	25%	-8%	>77	-7%	>57
CC(=O)Nc1ccc(C(=O)Nc2ccc3c(c2)OCO3)cc1	15%	6%	20µM*	i	-22%	>57
Cn1cccc1-c1nc2ccc(NC(=O)c3ccco3)cc2[nH]1	47%	-4%	2%	x	-26%	i
COc1ccc(-c2cc(C(F)(F)F)nc(N3CCCCC3)n2)cc1OC	u	u	2%	x	25µM*	>57
CCNc1nc(-c2ccc(Cl)cc2)cs1	-1%	u	-11%	>77	-3%	10*
COc1ccc(Cn2c(C)nc3c(c2=O)c2nc4ccccc4nc2n3Cc2ccco2)cc1	40%	-23%	2.5µM*	>77	-7%	>57
Nc1nc(Cl)nc2c1ncn2[C@@H]1O[C@@H](CO)[C@@H](O)[C@H]1O	-5%	7%	6%	x	-7%	x
C=CCn1c(=O)/c(=C/c2ccc(C)o2)s/c1=C(/C#N)C(=O)c1ccccc1	22%	16µM*	46%	>15	u	>57
COc1cccc(-c2cc(NCc3ccccc3)ncn2)c1	23%	5%	10%	x	6%	x
CCC(C)NC(=O)NC1C(NC(=O)NC(C)CC)N(C)C(=O)N1C (stereo unspecified)	x	7%	x	x	x	x

Bioassay records as filed in PubChem BioAssay.
